Compounds with a hit are over-represented: about 2.1% of the library has one in this group of screens.
MLL AF4-AF9 inh = inhibitors of human MLL-AF4/AF9 interaction | P42568 | AlphaScreen, biotin-AF4 peptide binding to FLAG-AF9 | inhibition, % at 10 µM | 0.47% of 350,000 active | AID 651704;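 active means every replicate reaching a set inhibition limit, whatever the replicate mean, cut at about 25% in these data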
Env fusion inh = blocks HIV Env-driven cell-cell fusion; HeLa-JRFL Env/CEM21 cell fusion, luciferase; inhibition, % at 12.3 µM; 1.1% of 360,000 active; AID 651610;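 active means mean replicate inhibition score of at least 50 and every replicate individually at or above 50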
PGC1a acetyl inh = lowers PGC1a acetylation signal in U2OS cells; inhibition, % at 15.6 µM; 0.17% of 350,000 active; AlphaScreen anti-acetyl-lysine; with virally co-expressed GCN5 acetyltransferase; AID 651687;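 active means every replicate shows inhibition of at least 40%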
NSD2 inh = inhibitors of human histone methyltransferase NSD2. 0.54% of 310,000 active. NSD2 peptide methylation, AlphaScreen, 120 min. inhibition, % at 12.5 µM; in the data active means inhibition above about 50%
INS-1E GSIS act = GLuc luminescence reporter in INS-1E cells, primary screen for activators of glucose-dependent secretion of insulin; INS-1E GLuc reporter insulin secretion, 2-3 h; activation, % at 16.6 µM; 0.61% of 370,000 active; AID 743287;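 active means lowest replicate activation of at least 40%, so every replicate reaches that level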
AlphaScreen art = AlphaScreen assay artifact in NSD2 counter-screen | shares compounds with NSD2 inh | AlphaScreen artifact counterscreen, preloaded methylated H4 peptide | AC35, µM (titrated, usually from 10 µM) | 9.4% of 1,500 active | AID 1053174; call rule not given here
Hits are given with their value; . = inactive; / = not tested or not shown.

SMILES | MLL AF4-AF9 inh | Env fusion inh | PGC1a acetyl inh | NSD2 inh | INS-1E GSIS act | AlphaScreen art
CC(=O)NC1=NN(C(C)=O)C(C)(c2cccc([N+](=O)[O-])c2)S1 (centres undefined) | . | . | . | 99 | . | .
C[C@H]1CN([C@@H](C)CO)C(=O)c2cc(NC(=O)Nc3ccc(F)cc3)ccc2O[C@@H]1CN(C)C(=O)Nc1ccc(C(F)(F)F)cc1 | / | . | . | / | . | /
CCOc1ccccc1NC(=O)CSc1nc2nc(-c3cccs3)cc(C(F)(F)F)c2c(=O)[nH]1 | . | . | . | 84 | . | .
COc1ccccc1-c1ccc([C@H]2[C@H]3CN(C(=O)CN4CCOCC4)CCCCN3[C@H]2CO)cc1 | . | / | . | / | . | /
O=C(c1ccc2c(c1)OCO2)C1CCCN(Cc2ccc3cccc(F)c3n2)C1 (centres undefined) | / | . | / | 51.2 | . | .

Screening results from PubChem.
